Bioassay records as filed in PubChem.
CHX counter – counter-screen for Shiga toxin inhibitors: cycloheximide protein synthesis inhibition; cell reporter, cycloheximide protein synthesis inhibition counterscreen; max response, %; 300,000 tested, 12% active; in the data active means max response mostly above about 13%, no sharp cut-off; inactive means mostly below about 14%; further: read at 38.3 µM for the half of the compounds with a filed dose; 0% is about no effect
NS1 inh – inhibitors of influenza NS1 protein function; Potency, µM (doses to about 46.1 µM), without a hit: at the highest dose activity, positive = more growth; 270,000 tested, 0.4% active; AID 2326; calls by dose curve; further: potency means the concentration at half of the fitted maximal effect; actives are rising curves; nearly all actives have a fitted effect of over 50% in size
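In this qHTS, NS1 from influenza A is expressed in budding yeast, where it slows growth. Cells are switched from glucose to 2% galactose medium (pH 6.0, -URA), treated with compound, and growth recovery is read at OD600.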
Pf growth 48h – inhibits P. falciparum growth in the first generation, 48 h | P. falciparum luciferase growth in erythrocytes, 48 h | Potency, µM (doses to about 28.7 µM), without a hit: at the highest dose activity change, negative = inhibition, hits mostly inhibitors | 310,000 tested, 5.9% active | AID 504832; further: potency means the concentration at half of the fitted maximal effect; on the % scale 0 is the no-effect control and ±100 the full control effect
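Luciferase-expressing P. falciparum in infected erythrocytes (2% hematocrit, 0.1% parasitemia final) in RPMI 1640/0.5% Albumax were exposed to compound for 48 hours at 37 C, 5% CO2; growth read as luminescence.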
Pf growth 96h – inhibits malaria parasite growth, 96 h; P. falciparum luciferase reporter growth, 96 h; Potency, µM (highest dose often 28.7 µM), for inactives: at the highest dose activity change, negative = inhibition, most hits filed as inhibitors; 320,000 tested, 6.9% active; AID 504834; further: potency means the concentration at half of the fitted maximal effect; on the % scale 0 is the no-effect control and ±100 the full control effect
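Plates of compound plus infected erythrocytes (2% hematocrit, 0.05% parasitemia final) incubate 96 hours, 37 C, 5% CO2. Detection reagent added; reduced luminescence from the parasites' luciferase reporter flags inhibition.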
Sm TGR block – blocks Schistosoma mansoni thioredoxin glutathione reductase | AID 485364 | 360,000 tested, 3% active | Potency, µM (doses to about 114 µM), for the others: at the top dose activity change, negative = inhibition, actives largely listed as inhibitors | purified TGR, DTNB reduction, TNB absorbance 405 nm; further: potency means the concentration at half of the fitted maximal effect; on the % scale 0 is the no-effect control and ±100 the full control effect; nearly all actives have a fitted effect of over 60% in size
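First, TGR (20 nM dispensed) and NADPH were mixed with compound. Second, a 15 min room-temperature incubation followed. Third, further NADPH and then DTNB were added to start the reaction. Finally, TNB absorbance was monitored kinetically.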
Shiga toxin inh – Shiga toxin inhibition | AID 2315 | 290,000 tested, 9.2% active | Vero cells, Shiga toxin protein synthesis inhibition reporter | inhibition, % at 38.7 µM; in the data active means inhibition mostly above about 28%, no sharp cut-off; inactive means mostly below about 43%; further: 0% is about no effect
An asterisk follows results filed as active; i = inactive; ? = inconclusive; . = not tested or not shown; ! = a repeat was not active. Shown are actives, neighbours in structure and some others; about 21% of the full set was active somewhere. Unless noted, the call rests on the fitted dose curve; in most records, active means well fitted curve in the direction sought with a large enough effect; inconclusive means small, poorly fitted or top-dose-only effect, or another doubt; inactive means no such curve, though single readings can be large; an effect the other way counts as inactive or inconclusive.

SMILES | CHX counter | NS1 inh | Pf growth 48h | Pf growth 96h | Sm TGR block | Shiga toxin inh
CCCOc1cccc(C(=O)Nc2ccc(-c3nc4ccccc4o3)cc2)c1 | . | . | . | . | -9% | .
CCOC(=O)C1CCCN(C2CC(=O)N(c3ccc(NC(C)=O)cc3)C2=O)C1 (configuration not stated) | 4 | . | -15% | ? | 45µM* | -5
C#CCOCCOCCOCCNc1nc(N2CCN(C(=O)CCCCCCCCCCNC(=O)[C@H](CCCCN)n3cc(C)nn3)CC2)nc(N2CCN(C(=O)CCCCCCCCCCNC(=O)[C@H](CCCN=C(N)N)n3cc(C[C@@H](C)CC)nn3)CC2)n1 | . | . | 1.9µM* | 1.5µM* | -27% | .
O=C(COC(=O)c1c(F)cccc1Cl)NC1CCCC1 | 51* | -8% | 93% | 85% | 0% | 110*
CC1(C(=O)NCc2ccc(Cl)c(Cl)c2)Oc2cccnc2NC1=O (configuration not stated) | -7 | -4% | ? | 5.2µM* | 2% | -3
CN(Cc1ccco1)S(=O)(=O)c1nnc(NC(=O)c2ccccc2Cl)s1 | 11 | 8% | 5% | 1% | 11µM*! | -8
Cc1ccc(NC(=O)CCn2nc(C)c(S(=O)(=O)N3CCCCC3)c2C)cc1Cl | . | . | . | . | 8% | .
Cc1ccc(-c2cc(C(=O)OCC(=O)N(C)C3CCS(=O)(=O)C3)c3ccccc3n2)c(C)c1 (configuration not stated) | 9 | . | 20% | 7% | 6% | 7
O=C(N/N=C/C(Cl)=C/c1ccccc1)c1ccc2c(c1)OCO2 | . | . | 1% | ? | ? | .
C/C(CC(=O)Nc1ccc([N+](=O)[O-])cc1)=N/NC(=O)C1C2CCCCC21 (configuration not stated) | 19* | 2% | 7% | 5% | -24% | 36
COc1cc(C(=O)Nc2nonc2-c2ccc(Cl)cc2)cc(OC)c1OC | . | . | . | . | -1% | .
CCCc1cc(=O)[nH]c(SCC(=O)N2CCN(S(=O)(=O)c3ccccc3)CC2)n1 | -2 | 3% | -9% | ? | -19% | -5
O=C(C1CCN(S(=O)(=O)c2ccccc2)CC1)N1CCCCC1 | -5 | 10% | 23% | 380% | -11% | -7
CCN1CCN(CCCNC(=O)Cn2nc(C)n3c(cc4cc(C)ccc43)c2=O)CC1 | . | . | . | . | 9% | .
O=C(NCc1cccn1Cc1ccccc1)Nc1ccc(Br)cc1F | . | . | . | . | -7% | .
CCSc1nnc(-c2cnn(-c3ccccc3)c2-n2cccc2)n1C | -5 | -75% | 10µM* | . | -4% | 8
CCOc1ccccc1NC(=O)c1ccc(S(=O)(=O)N2CCOCC2)cc1 | 3 | -6% | 1% | . | -10% | -18
O=C(N/N=C/c1ccc(Br)s1)c1cccnc1 | 26* | 0% | ? | 20% | . | 42*
CCOC(=O)NCc1ccc(CNC(=O)OCC)cc1 | -2 | -11% | -16% | . | 7% | -9
O=C(Cn1cnc2ccccc2c1=O)NC1CCS(=O)(=O)C1 (configuration not stated) | . | . | 49% | ? | -2% | .
COc1cccc(NC(=O)COC(=O)c2nc3nccc(C)n3n2)c1 | 13* | 5% | 34% | ? | -1% | 22
Cc1cccc(OCC(=O)Nc2cc(C)ccc2O)c1 | 21* | -61% | 12µM* | ? | 12% | 30*
CC(=O)Nc1ccc(NC(=O)/C=C/c2ccc3c(c2)OCO3)cc1 | 32* | 1% | 20% | 68% | -19% | 23
CCC(C(=O)N1CCOCC1)n1nc(C)c2c(C)n(-c3ccccc3)nc2c1=O (configuration not stated) | -9 | 14% | 6% | 42% | 3% | -1
Cc1cc(/C=C2\NC(=S)N(C)C2=O)ccc1N1CCCC1 | 33* | -2% | 287% | i | 8% | 95*
SMILES | CHX counter | NS1 inh | Pf growth 48h | Pf growth 96h | Sm TGR block | Shiga toxin inh
COc1ccc(OC)c(CCNC(=O)c2ccc3[nH]c(C)c(C)c3c2)c1 | . | . | . | . | 8% | .
Cc1ccc(C)n1C(CC(=O)O)c1ccc(C#N)cc1 (configuration not stated) | 1 | 13% | 21% | ? | 40µM* | -11
COc1ccc(Nc2oc(COc3ccc(C)cc3)nc2C#N)cc1 | 16 | 4% | ? | 77% | 2% | 41*
Cc1ccc(C(=O)Nc2ccc3oc(-c4ccncc4)nc3c2)c(Cl)c1 | . | . | . | . | 6% | .
Cc1cc(SCC(=O)c2ccc(Cl)cc2)nc(=O)[nH]1 | 43* | 15% | -6% | -2% | -9% | 52*
COc1ccccc1CCc1nnc(CCC(=O)N(C)Cc2ccncc2C)o1 | -1 | 1% | -12% | 19% | 0% | 8
Cc1nn(C(C)C(=O)NNC(=S)Nc2ccc(F)cc2)c(C)c1[N+](=O)[O-] (configuration not stated) | -7 | 7% | . | 16% | -1% | -20
Cc1ccc(NC(=O)Cn2c(=O)n(CCc3ccccc3)c(=O)c3sc4ccccc4c32)cc1C | . | . | . | . | 1% | .
O=C(Oc1ccc(-c2cnc3ccccc3n2)cc1)c1ccco1 | 23* | 6% | 171% | . | -5% | 64
O=C(CCCn1c(=O)[nH]c2ccsc2c1=O)N1CCCCC1 | -4 | 5% | 29% | 13% | 3% | -16
